According to PubChem BioAssay AID1159580 (chemical genetic matrix, 2015):
Screen size: about 5,500 compounds; about 2,000 (36%) were called active. Another 18% or so got no clear call; they are omitted. This is one part of the list. Unmarked numbers belong to inactive results. No stated cut-off is given here; in the data, active means normalized growth mostly below about 0.91 (no sharp cut-off); inconclusive means no clear call, values can overlap the other calls; inactive means mostly above about 0.92.

Assay: chemical genetic growth profiling, strain panel (AID 1159580);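 further: tested at 20 µM; growth read once vehicle control cultures reached saturation at 30 °C; 1 = growth at the plate median or of vehicle wells; lower values mean less growth of the strain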
Conditions: growth OD
[1] = S. cerevisiae deletion strains, locus YAL013W, strain DEP1, active compounds read low
[2] = S. cerevisiae deletion strains, locus YBR229C, strain ROT2, active compounds read low
[3] = S. cerevisiae deletion strains, locus YDL101C, strain DUN1, active compounds read low
[4] = S. cerevisiae deletion strains, locus YDR150W, strain NUM1, active compounds read low
[5] = S. cerevisiae deletion strains, locus YEL061C, strain CIN8, active compounds read low
[6] = S. cerevisiae deletion strains, locus YGR078C, strain PAC10, active compounds read low
[7] = S. cerevisiae deletion strains, locus YHR030C, strain SLT2, active compounds read low
[8] = S. cerevisiae deletion strains, locus YHR087W, strain rtc3, active compounds read low
[9] = S. cerevisiae deletion strains, locus YJL187C, strain SWE1, active compounds read low
[10] = S. cerevisiae deletion strains, locus YJR043C, strain POL32, active compounds read low
[11] = S. cerevisiae deletion strains, locus YJR075W, strain HOC1, active compounds read low
[12] = S. cerevisiae deletion strains, locus YLR039C, strain RIC1, active compounds read low
[13] = S. cerevisiae deletion strains, locus YLR058C, strain SHM2 (second series), active compounds read low
[14] = S. cerevisiae deletion strains, locus YLR085C, strain ARP6, active compounds read low
[15] = S. cerevisiae deletion strains, locus YLR262C, strain YPT6, active compounds read low
[16] = S. cerevisiae deletion strains, locus YML094W, strain GIM5, active compounds read low
[17] = S. cerevisiae deletion strains, locus YMR219W, strain ESC1, active compounds read low
[18] = S. cerevisiae deletion strains, locus YMR263W, strain SAP30, active compounds read low
[19] = S. cerevisiae deletion strains, locus YMR307W, strain GAS1, active compounds read low
[20] = S. cerevisiae deletion strains, locus YNL153C, strain GIM3, active compounds read low
[21] = S. cerevisiae deletion strains, locus YNL298W, strain CLA4 (second series), active compounds read low
[22] = S. cerevisiae deletion strains, locus YNL322C, strain KRE1, active compounds read low
[23] = S. cerevisiae deletion strains, locus YNR030W, strain Alg12, active compounds read low
[24] = S. cerevisiae deletion strains, locus YPL055C, strain LGE1, active compounds read low
[25] = S. cerevisiae deletion strains, locus YPL241C, strain CIN2, active compounds read low
[26] = S. cerevisiae deletion strains, locus YPR135W, strain CTF4, active compounds read low

CCCc1cc(C(=O)Nc2ccc(N(CC)CC)cc2)nn1-c1ccccc1
normalized growth [1]: 0.98
normalized growth [2]: 0.983
normalized growth [3]: 0.981
normalized growth (S. cerevisiae deletion strains, locus YDL134C, strain PPH21, active compounds read low): 0.873 (active)
normalized growth [4]: 0.966
normalized growth [5]: 0.895 (active)
normalized growth [6]: 0.975
normalized growth [7]: 0.276 (active)
normalized growth [8]: 0.981
normalized growth [9]: 0.991
normalized growth [10]: 0.973
normalized growth [11]: 0.967
normalized growth (S. cerevisiae deletion strains, locus YKL190W, strain CNB1, active compounds read low): 0.96
normalized growth [12]: 1
normalized growth [13]: 0.982
normalized growth [14]: 0.813
normalized growth [15]: 0.915
normalized growth [16]: 0.911
normalized growth [17]: 0.999
normalized growth [18]: 0.991
normalized growth [19]: 0.275 (active)
normalized growth [20]: 0.987
normalized growth [21]: 0.884
normalized growth [22]: 0.991
normalized growth [23]: 0.89
normalized growth (S. cerevisiae deletion strains, locus YOL006C, strain TOP1, active compounds read low): 0.626 (active)
normalized growth [24]: 0.973
normalized growth [25]: 0.92
normalized growth [26]: 0.718
normalized growth (S. cerevisiae strains, strain wild type, active compounds read low): 0.922

O=C(NC(c1ccccc1)C(N=Cc1ccccc1)c1ccccc1)c1ccccc1 (centres undefined)
normalized growth [1]: 1
normalized growth [2]: 1.02
normalized growth (S. cerevisiae deletion strains, locus YCL061C, strain MRC1, active compounds read low): 1.02
normalized growth [3]: 1
normalized growth [4]: 0.959
normalized growth [5]: 1.03
normalized growth [6]: 1.01
normalized growth (S. cerevisiae deletion strains, locus YGR229C, strain SMI1, active compounds read low): 1.02
normalized growth [7]: 1.05
normalized growth [8]: 1
normalized growth [9]: 1.02
normalized growth [10]: 1.02
normalized growth [11]: 1.01
normalized growth [12]: 1.04
normalized growth [13]: 1.03
normalized growth [14]: 1.03
normalized growth [15]: 1.1
normalized growth [16]: 1.01
normalized growth [17]: 1.01
normalized growth [18]: 0.978
normalized growth [19]: 0.999
normalized growth [20]: 0.998
normalized growth [21]: 1.05
normalized growth [22]: 1
normalized growth [23]: 1.02
normalized growth [24]: 0.917
normalized growth [25]: 1.01
normalized growth [26]: 1.01

C(=NC(N=Cc1ccccc1)c1ccccc1)c1ccccc1 (centres undefined)
normalized growth (S. cerevisiae deletion strains, locus YAR019C, strain CDC15, active compounds read low): 0.983
normalized growth (S. cerevisiae deletion strains, locus YBL105C, strain PKC1, active compounds read low): 0.991
normalized growth (S. cerevisiae deletion strains, locus YBR135W, strain CKS1, active compounds read low): 0.986
normalized growth (S. cerevisiae deletion strains, locus YBR136W, strain MEC1, active compounds read low): 0.977
normalized growth (S. cerevisiae deletion strains, locus YBR160W, strain CDC28, active compounds read low): 0.989
normalized growth (S. cerevisiae deletion strains, locus YDL017W, strain CDC7, active compounds read low): 0.99
normalized growth (S. cerevisiae deletion strains, locus YDL028C, strain MPS1, active compounds read low): 0.984
normalized growth [3]: 0.994
normalized growth (S. cerevisiae deletion strains, locus YDL108W, strain KIN28, active compounds read low): 0.976
normalized growth (S. cerevisiae deletion strains, locus YDL132W, strain cdc53, active compounds read low): 0.992
normalized growth (S. cerevisiae deletion strains, locus YDL214C, strain PRR2, active compounds read low): 0.956
normalized growth (S. cerevisiae deletion strains, locus YDR052C, strain DBF4, active compounds read low): 0.989
normalized growth (S. cerevisiae deletion strains, locus YDR054C, strain cdc34, active compounds read low): 0.991
normalized growth (S. cerevisiae deletion strains, locus YDR226W, strain ADK1, active compounds read low): 0.992
normalized growth (S. cerevisiae deletion strains, locus YDR477W, strain SNF1, active compounds read low): 0.963
normalized growth (S. cerevisiae deletion strains, locus YER123W, strain YCK3, active compounds read low): 0.937
normalized growth (S. cerevisiae deletion strains, locus YER133W, strain GLC7, active compounds read low): 0.971
normalized growth (S. cerevisiae deletion strains, locus YFL009W, strain cdc4, active compounds read low): 0.992
normalized growth (S. cerevisiae deletion strains, locus YFL029C, strain CAK1, active compounds read low): 0.981
normalized growth (S. cerevisiae deletion strains, locus YFR003C, strain YPI1, active compounds read low): 0.989
normalized growth (S. cerevisiae deletion strains, locus YFR019W, strain FAB1, active compounds read low): 0.962
normalized growth (S. cerevisiae deletion strains, locus YFR028C, strain CDC14, active compounds read low): 0.995
normalized growth (S. cerevisiae deletion strains, locus YGR040W, strain KSS1, active compounds read low): 0.958
normalized growth (S. cerevisiae deletion strains, locus YGR052W, strain FMP48, active compounds read low): 1.03
normalized growth (S. cerevisiae deletion strains, locus YGR092W, strain DBF2, active compounds read low): 0.974
normalized growth [7]: 0.919
normalized growth (S. cerevisiae deletion strains, locus YHR079C, strain IRE1, active compounds read low): 0.934
normalized growth (S. cerevisiae deletion strains, locus YHR082C, strain KSP1, active compounds read low): 0.986
normalized growth (S. cerevisiae deletion strains, locus YHR205W, strain SCH9, active compounds read low): 0.894
normalized growth (S. cerevisiae deletion strains, locus YIL147C, strain SLN1, active compounds read low): 0.984
normalized growth (S. cerevisiae deletion strains, locus YJL095W, strain BCK1, active compounds read low): 0.918
normalized growth (S. cerevisiae deletion strains, locus YJL128C, strain PBS2, active compounds read low): 0.961
normalized growth (S. cerevisiae deletion strains, locus YJL157C, strain FAR1, active compounds read low): 0.977
normalized growth (S. cerevisiae deletion strains, locus YJR016C, strain ILV3, active compounds read low): 0.997
normalized growth (S. cerevisiae deletion strains, locus YJR066W, strain TOR1 (second series), active compounds read low): 0.937
normalized growth (S. cerevisiae deletion strains, locus YJR066W, strain TOR1, active compounds read low): 0.973
normalized growth (S. cerevisiae deletion strains, locus YKL048C, strain ELM1, active compounds read low): 0.957
normalized growth (S. cerevisiae deletion strains, locus YKL067W, strain YNK1, active compounds read low): 0.956
normalized growth (S. cerevisiae deletion strains, locus YKL101W, strain HSL1, active compounds read low): 0.941
normalized growth (S. cerevisiae deletion strains, locus YKL193C, strain SDS22, active compounds read low): 0.995
normalized growth (S. cerevisiae deletion strains, locus YKL203C, strain TOR2, active compounds read low): 1.02
normalized growth (S. cerevisiae deletion strains, locus YLR113W, strain HOG1, active compounds read low): 0.856 (active)
normalized growth (S. cerevisiae deletion strains, locus YLR133W, strain CKI1, active compounds read low): 0.958
normalized growth (S. cerevisiae deletion strains, locus YLR403W, strain SFP1, active compounds read low): 0.945
normalized growth (S. cerevisiae deletion strains, locus YML070W, strain DAK1, active compounds read low): 0.947
normalized growth (S. cerevisiae deletion strains, locus YMR001C, strain CDC5, active compounds read low): 0.995
normalized growth (S. cerevisiae deletion strains, locus YMR205C, strain PFK2 (second series), active compounds read low): 0.953
normalized growth (S. cerevisiae deletion strains, locus YMR277W, strain FCP1, active compounds read low): 0.998
normalized growth (S. cerevisiae deletion strains, locus YNL006W, strain LST8, active compounds read low): 0.994
normalized growth (S. cerevisiae deletion strains, locus YNL020C, strain ARK1, active compounds read low): 0.966
normalized growth (S. cerevisiae deletion strains, locus YNL161W, strain CBK1, active compounds read low): 0.992
normalized growth (S. cerevisiae deletion strains, locus YNL183C, strain NPR1, active compounds read low): 0.946
normalized growth (S. cerevisiae deletion strains, locus YNL207W, strain RIO2, active compounds read low): 0.983
normalized growth (S. cerevisiae deletion strains, locus YNL222W, strain SSU72, active compounds read low): 0.99
normalized growth (S. cerevisiae deletion strains, locus YNL307C, strain MCK1 (second series), active compounds read low): 0.964
normalized growth (S. cerevisiae deletion strains, locus YOL078W, strain AVO1, active compounds read low): 0.992
normalized growth (S. cerevisiae deletion strains, locus YOL136C, strain PFK27, active compounds read low): 0.968
normalized growth (S. cerevisiae deletion strains, locus YOR061W, strain CKA2, active compounds read low): 0.942
normalized growth (S. cerevisiae deletion strains, locus YOR119C, strain RIO1, active compounds read low): 0.972
normalized growth (S. cerevisiae deletion strains, locus YOR231W, strain MKK1, active compounds read low): 0.911
normalized growth (S. cerevisiae deletion strains, locus YOR329C, strain SCD5, active compounds read low): 0.989
normalized growth (S. cerevisiae deletion strains, locus YPL031C, strain PHO85, active compounds read low): 0.962
normalized growth (S. cerevisiae deletion strains, locus YPL153C, strain RAD53, active compounds read low): 0.955
normalized growth (S. cerevisiae deletion strains, locus YPL204W, strain HRR25, active compounds read low): 0.976
normalized growth (S. cerevisiae deletion strains, locus YPL209C, strain IPL1, active compounds read low): 0.99
normalized growth (S. cerevisiae deletion strains, locus YPL256C, strain CLN2, active compounds read low): 0.913
normalized growth (S. cerevisiae deletion strains, locus YPR025C, strain CCL1, active compounds read low): 0.991
normalized growth (S. cerevisiae deletion strains, locus YPR106W, strain ISR1, active compounds read low): 0.99
normalized growth (S. cerevisiae deletion strains, locus YPR111W, strain DBF20, active compounds read low): 0.985
normalized growth (S. cerevisiae deletion strains, strain NNK1, active compounds read low): 0.981
normalized growth (S. cerevisiae deletion strains, strain TSCII, active compounds read low): 0.991
